The campaign covered roughly 5,500 compounds. About 2,000 (36%) were called active. Inconclusive results (about 18%) are left out. The list shows a part of the results. Unmarked numbers belong to inactive results. Cut-off read from the data, not from the text of the source: active = normalized growth mostly below about 0.91 (no sharp cut-off); inconclusive = no clear call, values can overlap the other calls; inactive = mostly above about 0.92.
Experiment: chemical genetic growth profiling, strain panel (AID 1159580);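 note: tested at 20 µM; growth read once vehicle control cultures reached saturation at 30 °C; 1 = growth at the plate median or of vehicle wells; lower values mean less growth of the strain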
Settings: S. cerevisiae deletion strains, growth OD
[1] = locus YAL040C, strain CLN3, hits give low values
[2] = locus YCL061C, strain MRC1 (second series), hits give low values
[3] = locus YDR363W, strain ESC2, hits give low values
[4] = locus YER002W, strain NOP16, hits give low values
[5] = locus YNL175C, strain NOP13, hits give low values
[6] = locus YNL197C, strain WHI3, hits give low values
[7] = locus YNL224C, strain SQS1, hits give low values
[8] = locus YOR083W, strain WHI5 (second series), hits give low values
[9] = locus YPL241C, strain CIN2, hits give low values
[10] = locus YGR078C, strain PAC10, hits give low values

COc1cc(C(O)CO)ccc1OS(=O)(=O)O (stereo not drawn)
normalized growth [1]: 0.981
normalized growth [2]: 1
normalized growth [3]: 0.994
normalized growth [4]: 0.991
normalized growth (locus YGR229C, strain SMI1, hits give low values): 1.01
normalized growth [5]: 0.998
normalized growth [6]: 1
normalized growth [7]: 1.01
normalized growth (locus YNL322C, strain KRE1, hits give low values): 1.01
normalized growth [8]: 1.05
normalized growth [9]: 0.996

C1COC(NC(C2CC2)C2CC2)=N1
normalized growth [1]: 1.01
normalized growth [2]: 0.997
normalized growth [3]: 1.01
normalized growth [4]: 0.995
normalized growth [10]: 0.997
normalized growth (locus YMR307W, strain GAS1, hits give low values): 0.956
normalized growth [5]: 1.01
normalized growth [6]: 0.997
normalized growth [7]: 0.999
normalized growth [8]: 1.01

CSc1nc(N)c2ncn([C@@H]3O[C@H](COP(=O)(O)OP(=O)(O)OP(=O)(O)O)[C@H](O)C3O)c2n1 (stereo partly drawn)
normalized growth [1]: 0.978
normalized growth (locus YDR150W, strain NUM1, hits give low values): 1.03
normalized growth [4]: 0.998
normalized growth [10]: 0.981
normalized growth (locus YMR263W, strain SAP30, hits give low values): 1
normalized growth (locus YNL153C, strain GIM3, hits give low values): 1.01
normalized growth [5]: 0.986
normalized growth [6]: 0.979
normalized growth [7]: 0.967
normalized growth [8]: 1
normalized growth [9]: 1.01

COc1cc(Br)cc(C=Nc2ccc(Sc3ccccc3)nc2Sc2ccccc2)c1O
normalized growth (locus YAR019C, strain CDC15, hits give low values): 0.968
normalized growth (locus YBL105C, strain PKC1, hits give low values): 0.976
normalized growth (locus YBR135W, strain CKS1, hits give low values): 0.96
normalized growth (locus YBR136W, strain MEC1, hits give low values): 0.973
normalized growth (locus YBR160W, strain CDC28, hits give low values): 0.965
normalized growth (locus YDL017W, strain CDC7, hits give low values): 0.969
normalized growth (locus YDL028C, strain MPS1, hits give low values): 0.962
normalized growth (locus YDL101C, strain DUN1, hits give low values): 0.969
normalized growth (locus YDL108W, strain KIN28, hits give low values): 0.958
normalized growth (locus YDL132W, strain cdc53, hits give low values): 0.949
normalized growth (locus YDL214C, strain PRR2, hits give low values): 0.838
normalized growth (locus YDR052C, strain DBF4, hits give low values): 0.976
normalized growth (locus YDR054C, strain cdc34, hits give low values): 0.957
normalized growth (locus YDR226W, strain ADK1, hits give low values): 0.964
normalized growth (locus YDR477W, strain SNF1, hits give low values): 0.812
normalized growth (locus YER123W, strain YCK3, hits give low values): 0.831
normalized growth (locus YER133W, strain GLC7, hits give low values): 0.843
normalized growth (locus YFL009W, strain cdc4, hits give low values): 0.955
normalized growth (locus YFL029C, strain CAK1, hits give low values): 0.966
normalized growth (locus YFR003C, strain YPI1, hits give low values): 0.967
normalized growth (locus YFR019W, strain FAB1, hits give low values): 0.969
normalized growth (locus YFR028C, strain CDC14, hits give low values): 0.955
normalized growth (locus YGR040W, strain KSS1, hits give low values): 0.857
normalized growth (locus YGR052W, strain FMP48, hits give low values): 0.782
normalized growth (locus YGR092W, strain DBF2, hits give low values): 0.523
normalized growth (locus YHR030C, strain SLT2, hits give low values): 0.489 (active)
normalized growth (locus YHR079C, strain IRE1, hits give low values): 0.703
normalized growth (locus YHR082C, strain KSP1, hits give low values): 0.845
normalized growth (locus YHR205W, strain SCH9, hits give low values): 0.696
normalized growth (locus YIL147C, strain SLN1, hits give low values): 0.964
normalized growth (locus YJL095W, strain BCK1, hits give low values): 0.638
normalized growth (locus YJL128C, strain PBS2, hits give low values): 0.918
normalized growth (locus YJL157C, strain FAR1, hits give low values): 0.848
normalized growth (locus YJR016C, strain ILV3, hits give low values): 0.974
normalized growth (locus YJR066W, strain TOR1 (second series), hits give low values): 0.848
normalized growth (locus YJR066W, strain TOR1, hits give low values): 0.636
normalized growth (locus YKL048C, strain ELM1, hits give low values): 0.935
normalized growth (locus YKL067W, strain YNK1, hits give low values): 0.808
normalized growth (locus YKL101W, strain HSL1, hits give low values): 0.861
normalized growth (locus YKL193C, strain SDS22, hits give low values): 0.962
normalized growth (locus YKL203C, strain TOR2, hits give low values): 0.91
normalized growth (locus YLR113W, strain HOG1, hits give low values): 0.746 (active)
normalized growth (locus YLR133W, strain CKI1, hits give low values): 0.846
normalized growth (locus YLR403W, strain SFP1, hits give low values): 0.772
normalized growth (locus YML070W, strain DAK1, hits give low values): 0.888
normalized growth (locus YMR001C, strain CDC5, hits give low values): 0.951
normalized growth (locus YMR205C, strain PFK2 (second series), hits give low values): 0.843
normalized growth (locus YMR277W, strain FCP1, hits give low values): 0.959
normalized growth (locus YNL006W, strain LST8, hits give low values): 0.971
normalized growth (locus YNL020C, strain ARK1, hits give low values): 0.82
normalized growth (locus YNL161W, strain CBK1, hits give low values): 0.972
normalized growth (locus YNL183C, strain NPR1, hits give low values): 0.72
normalized growth (locus YNL207W, strain RIO2, hits give low values): 0.961
normalized growth (locus YNL222W, strain SSU72, hits give low values): 0.962
normalized growth (locus YNL307C, strain MCK1 (second series), hits give low values): 0.766
normalized growth (locus YOL078W, strain AVO1, hits give low values): 0.963
normalized growth (locus YOL136C, strain PFK27, hits give low values): 0.893
normalized growth (locus YOR061W, strain CKA2, hits give low values): 0.824
normalized growth (locus YOR119C, strain RIO1, hits give low values): 0.838
normalized growth (locus YOR231W, strain MKK1, hits give low values): 0.766
normalized growth (locus YOR329C, strain SCD5, hits give low values): 0.967
normalized growth (locus YPL031C, strain PHO85, hits give low values): 0.827
normalized growth (locus YPL153C, strain RAD53, hits give low values): 0.808
normalized growth (locus YPL204W, strain HRR25, hits give low values): 0.801
normalized growth (locus YPL209C, strain IPL1, hits give low values): 0.968
normalized growth (locus YPL256C, strain CLN2, hits give low values): 0.794 (active)
normalized growth (locus YPR025C, strain CCL1, hits give low values): 0.962
normalized growth (locus YPR106W, strain ISR1, hits give low values): 0.957
normalized growth (locus YPR111W, strain DBF20, hits give low values): 0.939
normalized growth (strain NNK1, hits give low values): 0.97
normalized growth (strain TSCII, hits give low values): 0.964

Source: PubChem BioAssay AID1159580 (chemical genetic matrix, 2015)
